This is an account of results in PubChem BioAssay AID2314 (National Center for Advancing Translational Sciences (NCATS), 2010).

SMILES strings stand for the structures. In all, about 300,000 compounds went through this assay and about 37,000 (12%) were called active. No stated cut-off is given here; in the data, active means max response mostly above about 13% (no sharp cut-off); inactive means mostly below about 14%. Many of the other results were omitted from the sample, so actives are more common in it than they were.

This experiment can be described thus: Cycloheximide Counterscreen for Small Molecule Inhibitors of Shiga Toxin. Further: read at 38.3 µM for the half of the compounds with a filed dose; 0% is about no effect. The conditions noted are these: cell reporter, cycloheximide protein synthesis inhibition counterscreen; active compounds read high. In general terms: A counterscreen serves to expose hits that act by an unwanted route or on another target.
Consider `c1csc(-c2nnc(COc3ncnc4sccc34)o2)c1`, for which the max response was -1.52% (inactive).

For `COc1ccc(Cl)cc1NC(=O)CN(C)C(=O)CCCc1c[nH]c2ccccc12`, the max response is -3.1% (inactive).

Regarding `CC(C)CC(=O)NC(=S)NNC(=O)c1cccc([N+](=O)[O-])c1`, the max response was 4.5% (inactive).

`Cc1ccc(CN(Cc2cccnc2)C(=S)Nc2cccc(Cl)c2C)cc1`: the max response was 9.59% (inactive).

As to `Cc1cccc(N=C2NC(=O)/C(=C/c3cn(C)c4ccccc34)S2)c1`, the max response is 3.29% (inactive).

Regarding `NC(=O)COc1ccccc1C(=O)NC12CC3CC(CC(C3)C1)C2`, the max response was 0.476% (inactive).

`O=C(Nc1cccc(F)c1)c1ccc(S(=O)(=O)N2CCCC2)cc1`: the max response is -1.88% (inactive).

With `O=C(/C=C\NCC(=O)c1ccccc1)c1ccccc1`, the max response is 35.9% (active).

Regarding `O=C(Nc1cccc2ccccc12)N1CCC2(CC1)OCCO2`, the max response was 22.3% (active).

As for `CC(C)c1nnc(NC(=O)C2CC(=O)N(CCc3ccc(F)cc3)C2)s1` (configuration not stated), the max response is -6.02% (inactive).

As for `Cc1ccc(C)c(NC2=NCC(=O)N2c2ccc3c(c2)OCCO3)c1`, the max response is 17.5% (active).

On to `CC(=O)c1cccc(NC(=O)C2CCCN(S(=O)(=O)c3cccc4nonc34)C2)c1` (configuration not stated), for which the max response is -1.65% (inactive).

Take `CN1C/C(=C/c2cccs2)C(=O)/C(=C\c2cccs2)C1`: the max response is 35.9% (active).

Turning to `COc1ccc(OCC(=O)N2CCOCC2)cc1`, the max response was 9.77% (inactive).

In the case of `CCCCCn1c(=O)c(C(=O)Nc2c(C)n(C)n(-c3ccccc3)c2=O)c(O)c2ccccc21`, the max response is -1.67% (inactive).

Consider `Cc1ccc(Nc2ccc(C(N)=O)cc2[N+](=O)[O-])cc1`, for which the max response is 14.3% (active).

As for `COc1ccc2occ(C(=O)c3ccc(N=C(C)N(C)C)cc3)c2c1`, the max response was 28.3% (active).

`CC(=O)Nc1ccc(C(=O)Nc2nc(-c3cc(C)n(Cc4ccccc4)c3C)cs2)cc1`: the max response is -2.65% (inactive).

For the molecule `CN(C)/C=N/c1cc(=O)n(C)c(=O)n1CC1CC1`, the max response was -3.74% (inactive).

Turning to `Cc1sc2nc(CSCC(=O)Nc3c(Cl)cccc3Cl)[nH]c(=O)c2c1C`, the max response is 13.5% (inactive).

Consider `CCC(C)NC(=O)c1cc(Cl)ccc1OC` (configuration not stated), for which the max response is 5.03% (inactive).

For the molecule `Cc1nc2ccc(NC(=O)N3CCC(c4ccccc4)C3)cc2nc1C` (configuration not stated), the max response was -1.48% (inactive).

Turning to `C(=N\Nc1ccc2ccccc2n1)/c1ccc2c(c1)OCO2`, the max response is -3.9% (inactive).

Turning to `Cc1sc2ncn(CC(=O)NCCCC(=O)N(C)Cc3ccccc3)c(=O)c2c1C`, the max response was 0.104% (inactive).

Regarding `CCNC(=O)CC1C(=O)N(c2ccc(OC)cc2)C(=O)N1CCOC` (configuration not stated), the max response is -2.06% (inactive).

With `CCOc1cc(C(C(=O)NCC2CCCO2)N(C(=O)Cn2nnc3ccccc32)c2cccc(OC)c2)ccc1O` (configuration not stated), the max response is -2.76% (inactive).

Take `Cc1cccc(NC(=O)/C(=C\c2ccco2)NC(=O)c2ccccc2)c1`: the max response was 11.3% (inactive).
